The source of these data is PubChem BioAssay.

The source made the active and inactive calls. No rule for the calls is given here.

Pantothenate synthetase (Mycobacterium tuberculosis (strain ATCC 25618 / H37Rv)), sequence (P9WIL5 whole entry, looked up): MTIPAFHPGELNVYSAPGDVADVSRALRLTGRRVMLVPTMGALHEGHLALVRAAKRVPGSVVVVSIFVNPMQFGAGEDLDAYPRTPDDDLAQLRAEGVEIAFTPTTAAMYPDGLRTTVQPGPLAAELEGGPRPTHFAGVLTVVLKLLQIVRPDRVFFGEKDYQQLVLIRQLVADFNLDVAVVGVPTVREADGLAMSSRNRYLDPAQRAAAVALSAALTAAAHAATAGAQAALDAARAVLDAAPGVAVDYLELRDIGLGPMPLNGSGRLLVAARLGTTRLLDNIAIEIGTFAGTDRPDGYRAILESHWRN

The assay addresses Pantothenate synthetase (Mycobacterium tuberculosis (strain ATCC 25618 / H37Rv)) (UniProt P9WIL5). The assay can be described thus: Coupled enzyme confirmation of inhibitors against recombinant Mtb PanC (AID 375).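 Also: 0% = full reaction with vehicle and 100% = no enzyme background.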 The conditions noted are these: coupled enzyme assay; at 10 µM, active compounds read high.
For `C=CCN(C(=O)CNC(=O)c1ccco1)C(C(=O)NC1CCCCC1)c1ccccc1F` (stereo not given), the inhibition was 0% (inactive). In the case of `COc1cccc(C2CC(c3ccc(C)cc3)Nc3nc(N)nn32)c1` (stereo not given) it was 0% (inactive); in that of `O=c1[nH]c2ccc(S(=O)(=O)N3CCN(C4CCCCC4)CC3)cc2[nH]c1=O`, 1% (inactive).

Turning to `CC(=O)C1=C(C)Nc2ncnn2C1c1cccc(OCc2ccccc2)c1` (stereo not given), the inhibition was 0% (inactive). Regarding `CC(C)c1cc(C(=O)NCc2ccco2)no1`, the inhibition was 0% (inactive). With `CC(OC(=O)CNC(=O)C12CC3CC(CC(C3)C1)C2)C(=O)Nc1ccc(N2CCOCC2)cc1` (stereo not given), the inhibition was 0% (inactive). With `Cc1ccc(-c2nn(C)c(=O)c3ccccc23)cc1S(=O)(=O)N1CCOCC1`, the inhibition was 9% (inactive). Take `O=C1CSC(c2cn(-c3ccccc3)nc2-c2ccccc2)N1Cc1ccco1` (stereo not given): the inhibition is 4% (inactive). For the compound `CC1(c2ccc(OC(F)F)cc2)NC(=O)N(CC(=O)Nc2ccc3c(c2)OCO3)C1=O` (stereo not given), the inhibition is 3% (inactive). In the case of `CCOP(=O)(c1ccc(N(C)C)cc1)C(O)c1c(Cl)cccc1Cl` (stereo not given) it was 0% (inactive). Under `Cc1ccc(S(=O)(=O)C(C#N)c2nc3ccccc3nc2OC(C)C)cc1` (stereo not given) stands 0% (inactive); under `O=C(Cc1ccccc1)N1CCCC(c2nc(-c3cccs3)no2)C1` (stereo not given), 0% (inactive). As for `O=C(NCCCN1CCCC1=O)c1ccc2c(=O)n(Cc3ccco3)c(=S)[nH]c2c1`, the inhibition was 0% (inactive). In the case of `COCCn1c(SCC(=O)Nc2sc(C)c(C)c2C#N)nnc1C(C)C` it was 0% (inactive). Regarding `Cn1c(=O)[nH]c(=O)c2c1nc(N1CCNCC1)n2Cc1cccc2ccccc12`, the inhibition was 8% (inactive). Take `O=C(CP(=O)(c1ccccc1)c1ccccc1)N1CCCCC1`: the inhibition was 6% (inactive). Under `O=C(CSc1ncn[nH]1)c1ccco1` stands 0% (inactive). Consider `O=C(NCCC1=CCCCC1)C1CCN(S(=O)(=O)c2cccc3nsnc23)CC1`, for which the inhibition is 10% (inactive). As to `C=CCn1c(=O)c2ccccc2n2c(SC(C)C(=O)Nc3nc(-c4ccccc4)cs3)nnc12` (stereo not given), the inhibition is 4% (inactive). In the case of `Cc1ccc(Cn2c(C)nc3c(c2=O)c2nc4ccccc4nc2n3Cc2ccco2)cc1` it was 0% (inactive); in that of `O=C1c2ccccc2C(Nc2ccc3c(c2)OCO3)N1Cc1ccc2c(c1)OCO2` (stereo not given), 0% (inactive). For the compound `Cn1cccc1Cc1nnc(SCC(=O)Nc2ccccc2F)n1CCc1ccccc1`, the inhibition was 0% (inactive). `O/N=C/c1ccc(OCC(O)COc2ccc(/C=N/O)cc2)cc1`: the inhibition is 0% (inactive).

Take `N#CC1=C(SCc2ccccc2)NC(=O)C(C#N)C12CCCC2` (stereo not given): the inhibition was 2% (inactive). As for `CCOC(=O)c1oc2ccccc2c1NC(=O)c1cccc(OC)c1OC`, the inhibition was 0% (inactive).

`CCOC(=O)CSc1nnc(Cn2nnc(-c3ccccc3)n2)n1CC`: the inhibition is 4% (inactive).

With `Cc1ccc2oc(-c3ccccc3C(=O)O)cc(=O)c2c1`, the inhibition was 13% (inactive). On to `O=C(O)CCCc1ccccc1`, for which the inhibition was 0% (inactive). Turning to `CCOC(=O)C1CCCN(C(=O)c2cc(=O)c3ccccc3o2)C1` (stereo not given), the inhibition was 5% (inactive).

`COc1cc(OC)cc(-c2nc(N)n[nH]2)c1`: the inhibition was 0% (inactive). With `Cn1c(SC/C=C/c2ccccc2)nnc1-c1cnccn1`, the inhibition was 1% (inactive). In the case of `COc1ccc(C(=O)CSc2nnc(C3CCCCC3)n2N)c(OC)c1`, the inhibition is 0% (inactive). Under `O=C(C1CC1)N1CCc2cc(S(=O)(=O)N(CCO)Cc3ccccc3)ccc21` stands 0% (inactive). Regarding `CCOC(=O)C(C)C1(O)c2ccccc2-c2ncccc21` (stereo not given), the inhibition was 0% (inactive). Under `CCOC(=O)C1=C(C)NC(C)=C(C(=O)OC)C1c1cccc(Cl)c1Cl` (stereo not given) stands 4% (inactive). As to `O=c1cc(CSc2nnnn2-c2ccccc2)nc2scc(-c3ccccc3)n12`, the inhibition is 3% (inactive). On to `O=S1(=O)CC(N2CCCCC2)C(N2CCCCC2)C1` (stereo not given), for which the inhibition is 6% (inactive). Consider `CCOc1ccc(OCC)c(NC(=O)C2CCN(c3ncccn3)CC2)c1`, for which the inhibition was 0% (inactive). In the case of `c1ccc(-n2ncc3c(N4CCCCC4)ncnc32)cc1` it was 0% (inactive); in that of `CCNC(=O)c1ccc(NS(=O)(=O)c2ccccc2)cc1`, 6% (inactive).

Broadly, the inhibition is the change of the read-out against control, counted positive when it falls.
